Our source for the remaining activity values is PubChem BioAssay.

The source made the active and inactive calls. How the calls were made is not given here.

The test has as its system Aerobactin synthetase IucA (Klebsiella pneumoniae, hypervirulent). Put plainly: biochemical IucA inhibition screen of LOPAC library by absorbance (AID 1346212).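 Further: 100% = no compound wells and 0% = no enzyme wells.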 The note with it: IucA enzyme assay, absorbance (OD) readout; active compounds read low;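 tested at 8 µM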.
Consider `COc1cc(CNC(=O)CCCCCCC(C)C)ccc1O`, for which the remaining activity was 96.1% (inactive). For `COc1cc2c(CCNC(C)=O)c[nH]c2cc1O` the value was 92.2% (inactive); for `O=C(O)C1CCNCC1`, 111% (inactive); for `CN(C)CC/C=C1/c2ccccc2Sc2ccc(Cl)cc21`, 115% (inactive). For `O=C1C(SCCO)=C(SCCO)C(=O)c2ccccc21` the value was 117% (inactive); for `CC1CNCCN1S(=O)(=O)c1cccc2cnccc12` (centres undefined), 95.7% (inactive); for `C[C@]12C[C@H](O)[C@H]3[C@@H](CCC4=CC(=O)CC[C@@]43C)[C@@H]1CC[C@@H]2C(=O)CO`, 110% (inactive). Consider `Cn1ccc2cc3c(cc21)CCN3C(=O)Nc1cccnc1`, for which the remaining activity was 102% (inactive). For `C/C=C1\C(=O)C[C@H]2[C@@H]3CCC4=CC(=O)CC[C@]4(C)[C@H]3CC[C@]12C` the value was 101% (inactive).

As for `O=C(O)/C(=C/c1c(C(=O)O)[nH]c2cc(Cl)cc(Cl)c12)c1ccccc1`, the remaining activity was 117% (inactive).

With `CCc1c(C)[nH]c2c1C(=O)C(CN1CCOCC1)CC2` (centres undefined), the remaining activity was 121% (inactive). Consider `COC1=C(OC)C(=O)c2ccccc2C1=O`, for which the remaining activity is 109% (inactive). `O=C1NC(=S)S/C1=C/c1cc(Br)ccc1OCc1ccccc1Br`: the remaining activity is 116% (inactive). For `C[C@]12CCC(=O)C=C1CC[C@@H]1[C@@H]2CC[C@@]2(C)[C@H]1CC[C@]2(O)C(=O)CO`, the remaining activity was 110% (inactive). For the compound `CCn1c(=O)[nH]c2cc(Cl)c(Cl)cc21`, the remaining activity is 98.7% (inactive). Next, `Nc1ncnc2c1c(-c1ccc(Oc3ccccc3)cc1)cn2C1CCCC1`: 122% (inactive); `COC(=O)[C@@H](N)Cc1ccc(O)c(O)c1`: 107% (inactive). For `CN1CCc2cccc3c2[C@H]1Cc1ccc(O)c(O)c1-3` the value was 107% (inactive). Turning to `COc1cccc(-c2cc(=O)c3ccccc3o2)c1N`, the remaining activity was 95.7% (inactive). Next, `CC(C)C[C@H]1C(=O)N2CCC[C@H]2[C@]2(O)O[C@](NC(=O)[C@@H]3C=C4c5cccc6[nH]c(Br)c(c56)C[C@H]4N(C)C3)(C(C)C)C(=O)N12`: 108% (inactive); `CCC(NC(C)C)C(O)c1ccc(O)c(O)c1` (centres undefined): 102% (inactive); `COc1ccccc1N1CCN(CCN(C(=O)c2ccc(F)cc2)c2ccccn2)CC1`: 117% (inactive). With `C=C[C@@]1(C)CC(=O)[C@]2(O)[C@@]3(C)[C@@H](O)CCC(C)(C)[C@@H]3[C@H](O)[C@H](OC(C)=O)[C@@]2(C)O1`, the remaining activity is 107% (inactive). As for `OCc1ccc(-c2nn(Cc3ccccc3)c3ccccc23)o1`, the remaining activity is 118% (inactive). As for `CC(=O)NNC(=O)N1Cc2ccccc2Oc2ccc(Cl)cc21`, the remaining activity is 105% (inactive).

`CC[C@]1(O)C[C@H]2CN(CCc3c([nH]c4ccccc34)[C@@](C(=O)OC)(c3cc4c(cc3OC)N(C=O)[C@H]3[C@@](O)(C(=O)OC)[C@H](OC(C)=O)[C@]5(CC)C=CCN6CC[C@]43[C@@H]65)C2)C1`: the remaining activity is 109% (inactive).

As to `C=C(C)C1CC=C(C(=O)O)CC1` (centres undefined), the remaining activity is 82.4% (inactive). As to `CCN(CC)CC#CCOC(=O)C(O)(c1ccccc1)C1CCCCC1` (centres undefined), the remaining activity is 118% (inactive).

As for `CC(=O)[C@]1(O)Cc2c(O)c3c(c(O)c2[C@@H](O[C@H]2C[C@H](N)[C@H](O)[C@H](C)O2)C1)C(=O)c1ccccc1C3=O`, the remaining activity is 125% (inactive). For `COc1ccc(NC=O)c(C(=O)CCNC(C)=O)c1` the value was 95% (inactive); for `CCCCCCCCc1ccc(-c2ccc(C(=O)O)cc2)cc1`, 124% (inactive); for `Oc1ccc(/C=C/c2ccc(/C=C/c3ccc(O)cc3)c(Br)c2)cc1`, 85% (inactive). As to `N[C@H](C(=O)O)[C@H](O)C(=O)O`, the remaining activity is 106% (inactive). For `CC(N)(Cc1ccc(O)cc1)C(=O)O` (centres undefined) the value was 106% (inactive); for `CNCCC(Oc1ccccc1C)c1ccccc1` (centres undefined), 102% (inactive); for `O=C1NC(c2cccc([N+](=O)[O-])c2)=CCN1c1ccccc1O`, 105% (inactive). Regarding `Cc1cccc(C2CN(C)CCc3c2cc(O)c(O)c3Cl)c1` (centres undefined), the remaining activity is 105% (inactive). With `NC1CCN(c2cccc(Cl)n2)CC1`, the remaining activity was 104% (inactive). As for `CC[N+](C)(C)c1cccc(O)c1`, the remaining activity was 86.8% (inactive).

For orientation: remaining activity means the signal under treatment as a percentage of the control signal.
